This passage reports sensor-assay potency score (higher = more potent) results from the OligoGym collection.
Also: reference of the scale not given here.

The first experiment deals with WFDC12. Put plainly: pooled miR-30 sensor sort-seq; sequence = guide strand. The note with it: shRNA.
As for AACTCCTTCCACAGCCACCAGG, the sensor-assay potency score (higher = more potent) is -1.44. On the same count and under the same terms, under TGCAGGTAACAACACTTCCTTT stands -1.24; under TTTAACTCCTTCCACAGCCACC, -1.29; under ATGGCCTTGACACATCTTCATC, -1.78. Same read-out and setting: next, AACAACACTTCCTTTCCCCCAG: -0.813; TCCTCCTTCTTCCAGTTCCTTC: -1.8. The sequence TTGACACATCTTCATCCTTGTT had a sensor-assay potency score (higher = more potent) of -1.2. Same read-out and setting: next, TTCACAGGAATCACACACTTGA: -0.211. As to TTGTCAGCTGGGCAAACCCCTG, the sensor-assay potency score (higher = more potent) was -1.97. The same measure, in the same setting: under AAGAACGAGAGACACCATGAGG stands -1.13. On the same count and under the same terms, under TGACACATCTTCATCCTTGTTT stands 0.329.

Another experiment addresses WFDC5. Described as above. Conditions: shRNA.
TCTGTAGCAGCACTTCCTGGTC: the sensor-assay potency score (higher = more potent) is -0.738. In turn, AGTCCTTGTGACACAGGTGGTT came in with a sensor-assay potency score (higher = more potent) of -1.67.

For the sequence TTTTTGCCCGAGCAGTCTGAGT, the sensor-assay potency score (higher = more potent) was -1.7. Still for that read-out and setting: next, TGTAGCAGCACTTCCTGGTCAA: 0.234. The sequence TGTCTTCCACGCACTGGTCAGG displayed a sensor-assay potency score (higher = more potent) of -1.15.

Take TTTTGGTGGAGGAAGCAGCATG: the sensor-assay potency score (higher = more potent) was -0.976. TCTGAGTCCTTGTGACACAGGT displayed a sensor-assay potency score (higher = more potent) of -0.214. In turn, TCTTCCTGCCAAAGACAGCAGG registered a sensor-assay potency score (higher = more potent) of -1.27. Still for that read-out and setting: under TCAAGGGACACTGGCTGTCTTC stands -1.2; under TGGCTGTCTTCCACGCACTGGT, -0.871. On the same count and under the same terms, next, TTCCTGGTCAAGGGACACTGGC: -1.55; TGACACAGGTGGTTCATGGGGC: 0.531.

For another experiment, the target named is WFDC8. The experiment is described as above. Conditions: shRNA.
In turn, TCTCTTTGGGACATAACCCTGG showed a sensor-assay potency score (higher = more potent) of -0.176. Still for that read-out and setting: next, TTTTTGACTGTCCAGGCCCTGG: -1.19.

The sequence TACATTTCAGTCCACAATGTGA showed a sensor-assay potency score (higher = more potent) of -1.04. The same measure, in the same setting: next, TTGGGTTTATCAATCTTGGTAC: 0.104. Still for that read-out and setting: next, ATCTGTGTTACATGAGTCCGGA: -0.285. The same measure, in the same setting: under TTGTCCATCCTTAACAATTAAC stands -1.71.

In turn, TTAACAATTAACATGCAGGCCG gave a sensor-assay potency score (higher = more potent) of -0.341.

TAACAATTAACATGCAGGCCGT came in with a sensor-assay potency score (higher = more potent) of -0.862. AAACCTTTTTTGACTGTCCAGG yielded a sensor-assay potency score (higher = more potent) of -1.14. The same measure, in the same setting: under TATTTGAAGGGTGTGCAGCGGT stands -0.17; under TGGATTCACAACATTTGTCTGT, -0.069. Still for that read-out and setting: next, TTGTGTTTGATCTTCTTGGTCA: 0.398.

The target of the next experiment is WFIKKN1. The experiment is described as above. The note with it: shRNA.
In the case of TTCTTGACGCGCTTCTCGCTGG, the sensor-assay potency score (higher = more potent) was -0.797. Same read-out and setting: under TTGCCATACATCTGATCAGGGC stands -0.931; under TCGGCGTCCATATAGCAGCGGT, -1.4.

On to TTGTAGAGCACCAGCTGCCCGA, for which the sensor-assay potency score (higher = more potent) was -1.47.
